Hits are enriched below; roughly 32% of the tested compounds scored in any of these assays.
PostGolgi yeast = phenotypic screen on post-Golgi transport, primary screen. post-Golgi transport phenotypic cell assay. inhibition, % at 10 µM. 98,000 compounds, 0.9% hits. AID 739, 2007;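 note: yeast cells grown in 1536-well plates; yeast grown about 18 h at 30C before absorbance read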
PostGolgi ctrl = growth inhibition of yeast control strain, primary screen, counter-screen for post-Golgi transport modulator project | efflux-deficient yeast background strain, growth absorbance A615, 16 h | 98,000 compounds, 5% hits | AID 738, 2007 | inhibition, % at 10 µM
CYP2C19 inhib = blockers of cytochrome P450 2C19 activity – biochemical, luminescence, ADME assay, primary screen | AID 778, 2007 | 96,000 compounds, 21% hits | inhibition, % at 5 µM | CYP2C19 Supersomes, luciferin-H EGE luminescence, 30 min | P33261;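 active = CYP2C19 inhibition above a set limit at 5 µM in the primary screen, cut at about 50% in these data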;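 note: plate controls were negative control wells for no effect and 2.5 mM tranylcypromine positive control for full effect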
CYP2C19 activ = human CYP2C19 activators, primary screen, biochemical, luminescence. Cytochrome P450 2C19 (Homo sapiens), P33261. recombinant CYP2C19, luciferin-H EGE luminescence; stronger effect = higher value; 0 = fully inhibited enzyme, 1 = untreated enzyme. activation factor at 5 µM. 96,000 tested, under 10 active;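 active = activation factor of at least 2 at 5 µM in the primary screen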;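 note: 0 = wells with 2.5 mM tranylcypromine and 1 = vehicle-only wells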
CYP2C9 inh = blockers of cytochrome P450 2C9 activity – biochemical, luminescence, ADME assay, primary screen | CYP2C9 Supersomes, luciferin-H conversion | inhibition, % at 5 µM | 96,000 compounds, 20% hits | P11712 | AID 777, 2007;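 active = blocking of liver enzyme CYP2C9 beyond about 50% at 5 µM, limit read from the data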
Target sequence (P11712 whole entry, looked up): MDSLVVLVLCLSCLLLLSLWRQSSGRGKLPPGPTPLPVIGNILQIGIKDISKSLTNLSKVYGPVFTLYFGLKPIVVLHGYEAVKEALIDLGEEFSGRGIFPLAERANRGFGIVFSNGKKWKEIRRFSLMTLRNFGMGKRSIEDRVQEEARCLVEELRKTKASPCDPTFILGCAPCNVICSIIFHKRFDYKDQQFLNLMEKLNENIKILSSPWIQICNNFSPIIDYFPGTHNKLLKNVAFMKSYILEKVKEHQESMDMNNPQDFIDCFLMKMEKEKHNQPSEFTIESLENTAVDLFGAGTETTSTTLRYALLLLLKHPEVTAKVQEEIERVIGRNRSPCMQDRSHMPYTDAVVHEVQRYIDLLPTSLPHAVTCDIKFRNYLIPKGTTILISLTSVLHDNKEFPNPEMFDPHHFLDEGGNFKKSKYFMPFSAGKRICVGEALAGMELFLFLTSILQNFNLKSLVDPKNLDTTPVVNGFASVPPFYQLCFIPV
CYP2C9 act = human CYP2C9 activators, primary screen, biochemical, luminescence; Cytochrome P450 2C9 (Homo sapiens), P11712; recombinant CYP2C9, luciferin-H conversion; stronger effect = higher value; factor 1 = untreated enzyme, 0 = blocked; activation factor at 5 µM; 96,000 compounds, 1.4% hits; AID 1024, 2008;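 active = activation factor of 2 or more for CYP2C9 at a 5 µM dose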;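 note: 0 = sulfaphenazole-blocked wells and 1 = vehicle-only wells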
* = called active by the depositor; . = no result shown. Cut-off read from the data, not from the text of the source, unless noted: active = inhibition above about 30%; inactive = the rest.

SMILES	PostGolgi yeast	PostGolgi ctrl	CYP2C19 inhib	CYP2C19 activ	CYP2C9 inh	CYP2C9 act
Cc1ccc2nsnc2c1S(=O)(=O)NCc1cccnc1	0.5	-7.8	29.3	0.7	20.0	0.8
CSC1=C(C#N)C(c2ccc(C(C)C)cc2)CC(=O)N1 (stereo not given)	5.8	15.4	5.4	0.9	40.8	0.6
O=C(NNc1ccc(C2CCCCC2)cc1)C(O)(c1ccccc1)c1cccs1 (stereo not given)	15.1	46.0*	17.3	0.8	28.3	0.7
CCC(NC(=O)Nn1cnnc1)(C(F)(F)F)C(F)(F)F	7.7	-13.1	.	.	.	.
CC(=O)N1CCc2cc(S(=O)(=O)NCCC(=O)Nc3ccc4c(c3)OCCO4)ccc21	6.0	-0.6	1.8	1	36.6	0.6
CCc1ccc2oc(-c3cccc(NC(=O)c4cccnc4)c3)nc2c1	2.4	74.1*	19.0	0.8	43.8	0.6
CCCOc1ccc(CCN2CCC(=O)NC2=O)cc1C	6.0	11.7	23.5	0.8	23.0	0.8
CC1=CC(C#N)(C#N)C(C#N)(C#N)C(c2ccccc2)N1 (stereo not given)	-1.4	7.0	28.0	0.7	89.6*	0.1
O=C(CSCc1ccccc1)Nc1ccc2c(c1)OCO2	-0.3	5.5	.	.	.	.
CC1CC(C)CN(S(=O)(=O)c2ccc(C(=O)N3CCN(c4ccccc4)CC3)cc2)C1 (stereo not given)	-4.0	14.7	68.1*	0.3	81.7*	0.2
COc1ccc(OC)c(-c2nc(C(N)=O)c3[nH]c(=O)n(-c4ccc(F)cc4)c3n2)c1	-7.3	5.5	18.3	0.8	53.8*	0.5
O=C(COC(=O)CCS(=O)(=O)c1ccc(Cl)cc1)Nc1ncc(Cl)cc1Cl	16.1	6.5	50.6*	0.5	16.1	0.8
COc1ccc(C2C(Oc3ccccc3C)C(=O)N2Cc2ccc(F)cc2)cc1OC (stereo not given)	-6.0	9.9	90.2*	0.1	75.5*	0.2
CCN(C(=O)c1cn(C)c(=O)c2cc(OC)c(OC)cc12)c1cc(OC)ccc1OC	-4.2	13.8	-3.0	1	-2.3	1
COc1ccc(OC)c(NC(=S)N2CCN(C/C=C/c3ccccc3)CC2)c1	1.3	17.7	5.9	0.9	0.9	1
COc1ccc(S(=O)(=O)Nc2ccccc2C(=O)NCc2ccco2)cc1	0.0	31.0*	62.3*	0.4	-7.4	1.1
Cc1cc(C)cc(NCC(=O)Nc2c(C)cccc2C)c1	2.9	37.1*	37.2	0.6	12.6	0.9
CCCNC(=O)Cn1cnc2sc(C(=O)N3CCN(CCC)CC3)c(C)c2c1=O	0.5	7.1	0.5	1	6.5	0.9
COc1ccc2nc(C)c(C(=O)OCCN(C)C)cc2c1	.	.	-7.5	1.1	0.9	1
COc1cc(C)c(Cl)c(C)c1S(=O)(=O)NCc1cccnc1	-1.0	11.2	49.6	0.5	16.0	0.8
O=C(Cn1nnc(-c2cccc(C(F)(F)F)c2)n1)N1CCCCCC1	-6.3	-4.6	56.8*	0.4	-324.8	4.2*
CCCSc1cc(N2CCOCC2)nc(-c2ccccc2Cl)n1	-6.5	16.8	9.0	0.9	57.4*	0.4
CCCOC(=O)CSC1=C(C#N)C(c2ccc3c(c2)OCO3)CC(=O)N1 (stereo not given)	1.4	-2.4	92.2*	0.1	97.2*	0
O=C1CC(C(=O)Nc2ccccc2C(=O)O)C(c2ccccc2)O1 (stereo not given)	-1.6	-5.8	2.8	1	93.6*	0.1
Cc1cc(O)c(C(C[N+](=O)[O-])c2ccc(Cl)cc2)c(=O)o1 (stereo not given)	0.2	9.3	47.0	0.5	83.7*	0.2
SMILES	PostGolgi yeast	PostGolgi ctrl	CYP2C19 inhib	CYP2C19 activ	CYP2C9 inh	CYP2C9 act
C=CCn1c(SCC(=O)c2ccc(Cl)s2)nc2ccccc2c1=O	-3.2	17.4	27.1	0.7	35.4	0.6
N=c1sccn1CC(=O)NCCc1ccc(Cl)cc1	-14.4	3.2	6.3	0.9	-11.4	1.1
Cc1ccc(NC(=O)c2c(-c3c(F)cccc3Cl)noc2C)cc1F	5.3	8.7	83.4*	0.2	92.0*	0.1
Oc1ccc(N2CCN(c3ncnc4sc5c(c34)CCC5)CC2)cc1	14.9	1.4	11.7	0.9	-3.8	1
CC(C)Cn1c(SCC(=O)N2CCN(S(=O)(=O)c3ccccc3)CC2)nc2ccccc21	13.0	13.1	79.7*	0.2	78.5*	0.2
Cc1csc(NC(=O)C(NS(=O)(=O)c2ccc(Br)s2)c2ccccc2)n1 (stereo not given)	-2.8	-0.8	14.0	0.9	22.0	0.8
Nc1nc(SCc2c(Cl)cccc2Cl)n[nH]1	-0.5	-10.1	3.0	1	-20.1	1.2
C=CCn1c(SCC(=O)OCC)nc2cc(C(=O)NCc3ccco3)ccc2c1=O	23.5	10.1	23.3	0.8	53.8*	0.5
CC(=O)OC(C(=O)NC1CCCCC1)c1ccncc1 (stereo not given)	-7.3	3.0	.	.	.	.
CCOC(=O)CSc1nnc2n(Cc3ccccc3)c(=O)c3c4c(sc3n12)CCC4	-6.1	21.8	17.3	0.8	37.3	0.6
O=C(O/N=C1\CCCc2ccccc21)c1ccc(F)cc1	4.8	11.4	-10.7	1.1	-14.1	1.1
CCC(SC1=N/C(=C/c2ccccc2OC)C(=O)N1c1ccccc1)C(=O)Nc1cc(C)on1 (stereo not given)	2.3	5.5	24.1	0.8	67.4*	0.3
COCCN(Cc1cc2cc3c(cc2[nH]c1=O)OCO3)C(=O)c1cccs1	-0.9	-0.1	34.2	0.7	5.1	0.9
O=c1[nH][nH]c2nc(C(F)(F)F)cc(C(F)(F)F)c12	-2.0	0.3	0.3	1	6.4	0.9
Cc1cc(/C=N/n2cnnc2)c(C)n1-c1ccc(Cl)cc1Cl	2.0	36.7*	99.2*	0	94.0*	0.1
Cc1nc(-n2nnc3ccccc32)c2c3c(sc2n1)CCCC3	2.5	32.2*	54.8*	0.5	59.4*	0.4
O=C(c1ccc2c(=O)n(-c3ccccc3)c(=O)[nH]c2c1)N1CCCCC1	1.7	21.6	-8.6	1.1	-5.0	1.1
CN(C)S(=O)(=O)c1cccc(-c2nnc(-c3ccccc3)o2)c1	-18.9	0.7	48.3	0.5	92.3*	0.1
CCOC(=O)c1sc2cccc(F)c2c1N	23.5	-5.3	26.2	0.7	-20.5	1.2
O=C(Nc1nc2n(n1)C(c1ccc(Cl)cc1)CC(c1ccc(Cl)cc1)N2)c1ccco1 (stereo not given)	-1.6	13.6	71.1*	0.3	82.1*	0.2
COc1ccccc1OCC(=O)Nc1cccc(-c2nc3ccccc3o2)c1	8.7	8.1	30.3	0.7	48.1	0.5
CCN1C(=S)SC(=O)C1=C1C=C(C)N(CCOC)C(C)=C1	.	.	33.4	0.7	11.9	0.9

Screening results: PubChem BioAssay, several laboratories
